Data published in PubChem BioAssay (NCI).
Values joined by “and” are separate entries in the source; they are usually repeats but may differ in a detail not shown here. Equal entries are not always repeated. Compounds without any hit were thinned out: in the full panel of roughly 83,000, 20% have a hit.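 Activity criterion: percent growth below 10, measured after cells in 96-well plates were exposed to a single compound concentration for 48 hours.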 Unmarked numbers belong to inactive results. Active and inactive are the calls of the source.

Test system: CCRF-CEM leukemia
Experiment: NCI-60 one-dose screen, 48 h (100 = growth as untreated, 0 = no growth, -100 = all killed)
Settings: 0.01 µM
Procedure: Growth inhibition of the CCRF-CEM human tumor cell line is measured as a screen for anti-cancer activity. Cells are grown in 96 well plates and exposed to the test compound for 48 hours. Compounds are tested at a single concentration, which is 10^-5 M for most compounds. The reported endpoint is percent growth (GI% or GIPRCNT), where numbers from 0 - 100% represent growth inhibition, and numbers from -100% - 0 represent cell death. For example, a value of 40 represents 60% growth inhibition. A value of 0 means no net growth occurred over the course of the experiment. A value of -40 indicates 40% of cells at the beginning of the experiment died by the end of the experiment. A value of -100 means all cells are dead at the end of the experiment.
NCI-60 Human Tumor Cell Lines Screen was performed using the standard one-dose NCI protocol, which is described in more detail at https://dtp.cancer.gov/discovery_development/nci-60/default.htm.
Compounds with GIPRCNT values below 10 were considered active. Activity score was based on GIPRCNT using the following formula: […]
Score is 0 for GIPRCNT values of 100 or above, 50 for GIPRCNT values of 0, and 100 for GIPRCNT values of -100.

`CC(=O)O[C@H]1C(=O)[C@@]2(C)[C@H]([C@H](OC(=O)c3ccccc3)[C@]3(O)C[C@H](OC(=O)[C@H](O)[C@@H](NC(=O)c4ccccc4)c4ccccc4)C(C)=C1C3(C)C)[C@]1(OC(C)=O)CO[C@@H]1C[C@@H]2O` was tested. Which growth did it give?
The growth was 11.7%.

Same assay, conditions: 2.5 µM

With `CC(=O)O[C@H]1C(=O)[C@@]2(C)[C@H]([C@H](OC(=O)c3ccccc3)[C@]3(O)C[C@H](OC(=O)[C@H](O)[C@@H](NC(=O)c4ccccc4)c4ccccc4)C(C)=C1C3(C)C)[C@]1(OC(C)=O)CO[C@@H]1C[C@@H]2O` as the molecule, how does the growth read?
Its growth is 2.13% (active).

Same assay, conditions: 5 µM

For `CC(=O)O[C@H]1C(=O)[C@@]2(C)[C@H]([C@H](OC(=O)c3ccccc3)[C@]3(O)C[C@H](OC(=O)[C@H](O)[C@@H](NC(=O)c4ccccc4)c4ccccc4)C(C)=C1C3(C)C)[C@]1(OC(C)=O)CO[C@@H]1C[C@@H]2O`, which growth is on record?
Its growth is 5.52% (active).

Same assay, conditions: 10 µM

How did the growth turn out when `Cc1cc(Cl)ccc1NC(=O)/C(Cl)=C1/Sc2ccccc2NC1=O` was run?
The growth was 76.5%.

For `O=C1c2ccccc2CCC1(Br)Br`, which growth is on record?
The growth was -22.2% (active).

With `COc1ccc2oc(-c3ccc(Cl)cc3)c(N3CCN(C)CC3)c2c1` as the molecule, how does the growth read?
Its growth is -12.6% (active).

Which growth does the source give for `COc1cccc(C(c2cc3c(cc2O)OCO3)N2CCOCC2)c1OC` (stereo not given) here?
Its growth is 97.1%.

Which growth does the source give for `S=P(N1CC1)(N1CC1)N1CC1` here?
Its growth is 107% and 106%.

`O=C(O)c1ccccc1.[Ag]` was tested. Which growth did it give?
Its growth is 15.4%.

Which growth does the source give for `CC(=O)O[C@H]1C(=O)[C@@]2(C)[C@H]([C@H](OC(=O)c3ccccc3)[C@]3(O)C[C@H](OC(=O)[C@H](O)[C@@H](NC(=O)c4ccccc4)c4ccccc4)C(C)=C1C3(C)C)[C@]1(OC(C)=O)CO[C@@H]1C[C@@H]2O` here?
The growth was 7.71% (active) and 5.2% (active).

`CC1CCC2(C(=O)O)CCC3(C)C(=CCC4C5(C)CC(O)C(O)C(C)(CO)C5C(O)CC43C)C2C1C` (stereo not given) was tested. Which growth did it give?
The growth was 88.5%.

Which growth does the source give for `O=C1c2cccc3cc([N+](=O)[O-])cc(c23)C(=O)N1CCN1CCCC1` here?
The growth was -5.62% (active).

How did the growth turn out when `Cc1cc(O)c2c(c1O)C(=O)C13C(=C2O)C(=O)C2C(O)C1C1C(O)C3C(=O)C3=C(O)c4c(O)cc(C)c(O)c4C(=O)C321` (stereo not given) was run?
Its growth is 4.16% (active).

`O=[N+]([O-])c1cc(S(=O)(=O)Nc2ccccc2)ccc1Cl` was tested. Which growth did it give?
The growth was 85.9%.

For `O=Nc1ccc(Nc2ccccc2)cc1`, which growth is on record?
Its growth is 2.09% (active).

`O=C(NC(=S)Nc1ccccn1)c1ccccc1` was tested. Which growth did it give?
Its growth is 62.2%.

With `Cc1c(-c2ccccc2)[nH]c2ccccc12` as the molecule, how does the growth read?
Its growth is 95.1%.

Which growth does the source give for `COc1ccc(N)c2c1C(=O)c1ccccc1C2=O` here?
Its growth is 89.9%.

For `ClCCn1c(CCl)nc2ccc(Cl)cc21`, which growth is on record?
Its growth is -46.8% (active).

Which growth does the source give for `C=C1N(C)c2ccc(Cl)cc2C1(C)C` here?
The growth was 42.2%.

`CN(CC(=O)O)c1ccc(/C=C/c2ccnc3ccccc23)cc1` was tested. Which growth did it give?
The growth was 66.8%.

With `NCc1c(O)ccc2ccccc12` as the molecule, how does the growth read?
Its growth is 93%.

For `O=c1[nH]cc(/C=N\Nc2ccccc2)c(=O)[nH]1`, which growth is on record?
The growth was 31.2%.

Which growth does the source give for `CN(C)c1ccc(/C=C/c2ccnc3ccccc23)cc1N` here?
Its growth is 44.3%.

With `O=C1C=CC(=O)N1c1ccc(N2C(=O)C=CC2=O)cc1` as the molecule, how does the growth read?
The growth was 15.9%.

How did the growth turn out when `O=C(CNS(=O)(=O)Cc1ccccc1)NNc1ccccc1` was run?
Its growth is 45.2%.

How did the growth turn out when `N#C/C(=C/N1C(=O)/C(=C/c2ccc([N+](=O)[O-])cc2)SC1=S)c1nc2ccccc2s1` was run?
The growth was 84%.

For `S=C1SCN(CCc2ccccc2)CN1CCc1ccccc1`, which growth is on record?
Its growth is 57.3%.

Which growth does the source give for `Cc1cc(N=C2C=CC(=[N+](C)C)C=C2)c(N)cc1N` here?
Its growth is 89.3%.

How did the growth turn out when `Cc1cc(C)c(N2C(=O)CC(Sc3ccccc3N)C2=O)c(C)c1` (stereo not given) was run?
The growth was 34.9%.

`Nc1nc(N)c2cc(Sc3ccc4ccccc4c3)ccc2n1` was tested. Which growth did it give?
Its growth is 38.2%.

For `COc1ccc(C(C#N)=C2C=CC(=NO)C=C2)cc1`, which growth is on record?
Its growth is 29.8%.

How did the growth turn out when `CC[C@@]1(OC(=O)CN(C)C)C(=O)OCc2c1cc1n(c2=O)Cc2cc3c(N)cccc3nc2-1` was run?
The growth was 5.31% (active).

How did the growth turn out when `O=C1C(Cl)=C(Cl)C(Cl)(Cl)C(Cl)C1(Cl)Cl` (stereo not given) was run?
Its growth is 94.9%.

With `CCC(C)(c1ccc(O)c(C)c1)c1ccc(O)c(C)c1` as the molecule, how does the growth read?
The growth was 89%.

For `COc1ccc2c(c1)[nH]c1c(/C=C/c3ccccc3)nccc12`, which growth is on record?
The growth was 65%.

Which growth does the source give for `N#CC(=C1C=CC(=NO)C=C1)c1ccccc1` here?
Its growth is 3.4% (active).

Which growth does the source give for `CCC(=O)Oc1ccc(/C=N/NC(N)=S)nc1` here?
Its growth is -0.545% (active).

With `O=S(=O)(c1cc(Cl)ccc1O)c1cc(Cl)ccc1O` as the molecule, how does the growth read?
Its growth is 76.2%.

Same assay, conditions: 100 µM

`S=P(N1CC1)(N1CC1)N1CC1` was tested. Which growth did it give?
The growth was 21.4%.
